# In all, about 13,000 compounds were measured (“IFI”: median about 4, highest 2% from about 17 on). The sample as a whole holds a higher share of the highest values than the screen did.
# Assay: GSK_TCMDC: Inhibition Frequency Index (IFI). The number of non-kinase HTS assays where a compound showed > 50 % inhibition, expressed as a percentage of the number of such assays in which the compound was tested
# Assay type: functional
row,Structure (SMILES),IFI
1,COc1cccc2c(N/N=C/c3ccccc3[N+](=O)[O-])ccnc12,3.62%
2,Fc1ccc2[nH]c(-c3cccc(-c4ccc(CNCc5ccccc5)cc4)c3)nc2c1,8.57%
3,O=c1sn(-c2csc3ccccc23)c2ccccc12,18.5%
4,COc1ccc(NS(=O)(=O)c2cccc(C(=O)Nc3ccc(C(F)(F)F)cc3)c2)cc1N1CCN(CC(C)C)CC1,2.84%
5,Cc1cccc(Nc2nc(N[C@@H]3CCCNC3)nc3cc[nH]c(=O)c23)c1,16.7%
6,COc1c(CNCCCCCCNCc2c(OC)c(OC)c3ccccc3c2OC)c(OC)c2ccccc2c1OC,21.3%
7,CN(C)c1ccc(C(c2ccc(N(C)C)cc2)c2cc([N+](=O)[O-])ccc2Cl)cc1,1.47%
8,O=C(/C=C/C=C/c1ccc(Cl)c(Cl)c1)NCCCCCN1CCCC2CCCCC21 (stereo not drawn),5.19%
9,O=C(Nc1ccc(Cl)cc1)c1ccc(CN2CCCN(Cc3cccc(Cl)c3)CC2)cc1,8.66%
10,Nc1c2c(nc3cc(NC(=O)c4ccc([N+](=O)[O-])cc4)ccc13)CCCC2,0%
11,CC(C)CCCC(C)(C)NC[C@@H](O)[C@H](Cc1ccccc1)NC(=O)c1cccc(CCC2CC2)c1,22.4%
12,COc1ccc(-c2cncc3ccc(C(=O)NCc4ccncc4)nc23)cc1,6.45%
13,CCCCCCN1CCCN(Cc2ccc(C(=O)Nc3ccc(Cl)cc3)cc2)CC1,15.2%
14,CC1(C)N=C(N)N=C(Nc2ccc(Cl)cc2)N1,0.76%
15,CCNc1cc(C)nc(Nc2ccccc2)n1,2.94%
16,CN(C)c1cccc2c(S(=O)(=O)Nc3cccc(CCN4CCC(N5CCCCC5)CC4)c3)cccc12,18%
17,O=C(NCCCCN1CCC(c2ccc3ccccc3c2O)CC1)c1ccc(-c2ccc(Cl)cc2)cc1,15.1%
18,Oc1ccc(CCNc2nc(NCCCOc3ccccc3-c3ccc(F)cc3)nc(N3CCNCC3)n2)cc1,13.8%
19,Cc1cc(N)c2cc(NC(=O)c3ccc4ccccc4c3)ccc2n1,6.08%
20,Cc1cccc(CNc2nc(C)cc(N[C@@H](CC(C)C)C(=O)NCc3cccc(F)c3)n2)c1,9.52%
21,OCCN1CCN(Cc2ccc(-c3cccc(-c4nc5cc(F)ccc5[nH]4)c3)cc2)CC1,3.92%
22,COc1cc2c(cc1CCNCCCCNCCc1cc3c(cc1OC)CCCC3)CCCC2,15.8%

row,Structure (SMILES),IFI
1,COc1ccc(NC(=O)CCNc2cc(C)nc(NCCc3ccc(F)cc3)n2)cc1,4.88%
2,Cc1nc(-c2cccc(Nc3nccc(NCC(O)c4ccccc4)n3)c2)cs1 (stereo not drawn),24.1%
3,COCCN1CCN(Cc2ccc(-c3ccc(-c4nc5cccc(C)c5[nH]4)s3)cc2)CC1,6.86%
4,CC1(C)C(=O)Nc2ccc3c(c21)CC1SC(=O)NN=C31 (stereo not drawn),2.22%
5,Cc1ccc(CNC(=O)[C@H](CC(C)C)Nc2cc(C)nc(NCC3CCCCC3)n2)cc1,19.1%
6,Cc1cc(OCCCn2ccnc2)ccc1-c1csc(/N=C(\N)NCc2ccccc2)n1,5%
7,Oc1ccc2ccccc2c1CNCCC1CCCCC1,2.96%
8,CNC(=O)C1Cc2c([nH]c3cc(Br)ccc23)C2(CCN(CCc3ccccc3)CC2)N1 (stereo not drawn),7.86%
9,CCCCCCN1CCCN(Cc2ccc(C(=O)Nc3ccc(C(C)C)cc3)cc2)CC1,19.7%
10,O=C(Nc1ccc(-c2cccc(-c3nc4cc(C(F)(F)F)ccc4[nH]3)c2)cc1)c1ccncc1,6.42%
11,CNc1ccc(CNCc2ccc(-c3ccc(-c4nc5cc(C(F)(F)F)ccc5[nH]4)cc3)cc2)cc1,14.1%
12,Cc1cccc2nc(-c3cccc(-c4ccc(NC(=O)c5ccncc5)cc4)c3)[nH]c12,4.42%
13,C[C@@]12C[C@@H](Nc3nc(NCCc4ccc(O)cc4)nc(N4CCNCC4)n3)C[C@@H](C1)c1cccc(Cl)c1O2,20.9%
14,CNC(=O)C(C)N(c1ccc(Cl)cc1)c1nc(C(C)(C)C)cs1 (stereo not drawn),4.76%
15,CNc1nc(Nc2ccccc2C)nc2ccccc12,2.21%
16,Oc1ccc(CCNc2nc(NCCCOc3ccccc3-c3ccncc3)nc(N3CCNCC3)n2)cc1,1.72%
17,COc1ccc2cc(-c3nc(-c4c(Cl)cccc4Cl)[nH]c3-c3ccnc(NCCC4CCCN4C)c3)ccc2c1 (stereo not drawn),11.3%
18,Oc1ccc(CCCNc2nc(NCc3ccccc3-c3ccccc3)nc(N3CCNCC3)n2)cc1,14.9%
19,O=C(NC1CCC(CCN2CCc3ccc(-c4cnccn4)cc3CC2)CC1)c1cccc(-n2cccn2)c1 (stereo not drawn),5.3%
20,Clc1ccc(OCc2ccccc2)c(Cc2ccc(-c3nc4cnccc4[nH]3)o2)c1,12.2%
21,COc1cc2nc(C)nc(Nc3ccc(Cc4ccccc4)cc3)c2cc1OC,6.35%
22,COC(=O)c1ccc2nc(-c3cc(-c4cccc(-c5ccccc5)c4)cnc3N)[nH]c2c1,2.94%

row,Structure (SMILES),IFI
1,COc1ccc(CC2(c3ccc(F)cc3)N=C(N)N(CCCc3ccccc3)C2=O)cc1 (stereo not drawn),16.7%
2,CC1(C)N=C(NC(=O)Nc2ccc([N+](=O)[O-])cc2)N=C(N)N1OCc1cccc2ccccc12,1.46%
3,COc1cc2ccccc2cc1CCNCCCCNCCc1cc2ccccc2cc1OC,14.8%
4,COc1ccc(CNC(=O)c2cnc3c(O)cccc3c2Nc2cccc(NC(=O)c3ccc(Cl)c(Cl)c3)c2)cc1,7.81%
5,Clc1ccc(OCCC2CCN(CCCCCCN3CCCCC3)CC2)cc1Cl,9.87%
6,COc1cc(C)nc2ccc(NC(=O)Nc3ccc([N+](=O)[O-])cc3C)cc12,3.01%
7,CCCCCCCOc1ccc(NC(=O)Nc2ccc(Cn3ncc(N4CCCNCC4)c(Cl)c3=O)cc2)cc1,19.1%
8,CC(C)CCNC(=O)C1Cc2c([nH]c3ccc(Br)cc23)C2(CCN(Cc3ccccc3)CC2)N1 (stereo not drawn),7.04%
9,CC(C)C(C(=O)Nc1ccc2c(c1)OCO2)c1ccc(Cl)cc1 (stereo not drawn),9.18%
10,c1ccc2[nH]c(-c3ccc(-c4ccc(CNCC5CCCO5)cc4)s3)nc2c1 (stereo not drawn),6.86%
11,Cc1cc(N[C@@H](Cc2ccccc2)C(=O)NCCOc2ccccc2)nc(NCCOc2ccccc2)n1,24.4%
12,CN(C)Cc1cccc(-c2cnc(N)c(-c3nc4cc(S(C)(=O)=O)ccc4[nH]3)c2)c1,7.41%
13,Oc1ccc(CCNc2nc(NCc3ccccc3-c3ccccc3)nc(N3CCCNCC3)n2)cc1,18.2%
14,Cc1cccc2nc(-c3ccc(-c4ccc(NC(=O)Nc5ccc(Cl)cc5)cc4)cc3)[nH]c12,4%
15,CC(C)C[C@H](Nc1ccnc(NCC2CCCCC2)n1)C(=O)NCCc1ccccc1,8.89%
16,CC(=O)N1N=C(c2ccc(Cl)cc2)Sc2c1nc(-c1ccccc1)n2C(C)=O,0%
17,Cc1cc2nc(N/C(N)=N/C(=O)NC3CCCCC3)nc(C)c2cc1C,9.38%
18,NS(=O)(=O)c1cccc(-c2ccc3ncc(N4CCOCC4)nc3c2)c1,3.7%
19,c1cc(CN2CCC(CCN3CCCCC3)CC2)cc(-c2cccc(-c3nc4ccccc4[nH]3)c2)c1,5.56%
20,Cc1ccc2cc(NCCCCCCCCON3C(N)=NC(N)=NC34CCCCC4)ccc2n1,11.6%
21,CC(C)(C)OC(=O)Nc1cccc(-c2csc(NC(=N)N)n2)c1,4.08%
22,COc1ccc2nc(NC(N)=NC(=O)Nc3ccccc3)nc(C)c2c1,0.81%

row,Structure (SMILES),IFI
1,Cc1nc(Nc2ccc(F)cc2)nc(N2CCc3cc(O)ccc3C2C)c1C (stereo not drawn),8.63%
2,CCCCNc1cc(NCCCC)c2c(n1)[nH]c1ccccc12,19.4%
3,CCOc1cc(C(=O)NC2CCN(Cc3ccccc3)C2)ccc1-c1nc2cc(Cl)ccc2[nH]1 (stereo not drawn),2.14%
4,CCCCCOc1ccc(C(O)C(CCC(CN2CCCCCC2)C(O)c2ccc(OCCCCC)cc2)CN2CCCCCC2)cc1 (stereo not drawn),12.9%
5,CCCc1ccc(S(=O)(=O)Nc2ccc3c(c2)CCC3)cc1,2.26%
6,Oc1ccc(CCNc2nc(NCCOc3cccc4ccccc34)nc(N3CCNCC3)n2)cc1,16.4%
7,COc1c(Br)cc(Br)cc1-c1ccc(CN2CC3CCC2CC3)[nH]1,21.1%
8,O=C(NCCc1ccccc1)[C@H](Cc1ccccc1)Nc1ccnc(NCC2CCCCC2)n1,20.4%
9,CCN(CC)CCOc1ccc(C(O)(C#CC(O)(c2ccccc2)c2ccc(OCCN(CC)CC)cc2)c2ccccc2)cc1 (stereo not drawn),6.52%
10,Cc1ccc(NC(=O)Nc2ccc(Cl)c(C(F)(F)F)c2)cc1-c1ccc(C(=O)NCCN2CCOCC2)cc1,13.2%
11,COc1cccc(-c2ccc3ccnc(N)c3c2)c1,7.87%
12,CC(C)(C)OC(=O)N[C@@H](Cc1ccccc1)C(=O)Nc1cccc(-c2cccc(NC(=O)[C@H](Cc3ccccc3)NC(=O)OC(C)(C)C)c2)c1,0.72%
13,CC(CCCC(=O)Nc1ccc(CC(C)NCCc2cccc(Cl)c2)cc1)NCCc1cccc(Cl)c1 (stereo not drawn),11.9%
14,CCCCNc1cc(C)nc(NCc2ccccc2)n1,9.72%
15,O=C(Nc1ccc(Cl)cc1)N[C@H]1CCN(Cc2ccc(OCCCN3CCCCC3)cc2)C1,7.14%
16,Cc1cccc2nc(-c3ccc(-c4cccc(CNCCCNS(C)(=O)=O)c4)s3)[nH]c12,3.96%
17,N#Cc1cc(C(=O)c2cc(Cl)ccc2O)cn(-c2cc(Cl)cc(Cl)c2)c1=O,17.4%
18,CN(C)Cc1cccc(-c2ccc3ccnc(N)c3c2)c1,4.42%
19,Oc1ccc2nc(NCCCc3ccccc3)nc(NCCCc3ccccc3)c2c1,10.9%
20,O=[N+]([O-])c1ccc2nc(Nc3ccc(Cl)c(Cl)c3)c(Nc3ccc(Cl)c(Cl)c3)nc2c1,2.86%
21,CCn1c(-c2nonc2N)nc2c(-c3cccc(Cl)c3)ncc(OCCCNCCc3c[nH]cn3)c21,7.69%
22,Cc1ccc(Nc2nccc(Nc3ccc4c(c3)nc(Nc3cc(C(C)(C)C)on3)n4C)n2)cc1S(C)(=O)=O,7.63%
